The supplement of paper PMC3342239
Where a name gives a salt, the structure may show the parent alone.

test system: Saccharomyces cerevisiae; test: fraction of cells in G1 phase (DNA content, flow cytometry); higher = more cells with unreplicated DNA (G1 delay); conditions: temperature: 30 C; YPD; JTY2953 pdr5 snq2 (sensitized); drug added to: cultures diluted from stationary phase; 6-7 h
Procedure, shortened: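 S. cerevisiae grown in YPD at 30°C was exposed to library drugs. In one setup, overnight sensitized JTY2953 cultures were diluted 1∶200, given a final 20 µg/ml and fixed after 6–7 h, while other runs dosed dividing JTY2953 with fixation 6 h later or BY4741 with fixation 4.33 h later. Cells were ethanol-fixed, stained with SYTOX Green and analysed by flow cytometry at 10,000 events. The G1 fraction is the area of the Dean-Jett-Fox G1 peak divided by the summed G1 and G2/M areas.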

SMILES	fraction of cells in G1 phase
COc1cc2ncnc(Nc3ccc(F)c(Cl)c3)c2cc1OCCCN1CCOCC1 [Gefitinib] (44.7514 µM)	0.535
O=C(O)Cc1ccccc1Nc1c(Cl)cccc1Cl [Diclofenac, Na] (67.5321 µM)	0.473
Nc1ccn([C@@H]2O[C@H](CO)[C@@H](O)[C@@H]2O)c(=O)n1 [Cytarabine] (82.2297 µM)	0.477
CC[C@@]1(O)C(=O)OCc2c1cc1n(c2=O)Cc2cc3c(CN(C)C)c(O)ccc3nc2-1 [Topotecan] (47.4544 µM)	0.481
CC[C@H](C)C(=O)O[C@H]1CCC=C2C=C[C@H](C)[C@H](CC[C@@H]3C[C@@H](O)CC(=O)O3)[C@H]21 [Mevastatin] (51.2132 µM)	0.502
Cc1nccn1CC1CCc2c(c3ccccc3n2C)C1=O (configuration not stated) [Ondansetron] (68.1729 µM)	0.463
CN/C(=N\c1ccc(C2=NNC(=O)CC2C)cc1)NC#N (configuration not stated) [Siguazodan] (70.3425 µM)	0.493
NS(=O)(=O)c1cc(C(=O)O)c(NCc2ccco2)cc1Cl [Furosemide] (60.4688 µM)	0.459
NC(=O)N1c2ccccc2CC(=O)c2ccccc21 [Oxcarbazepine] (79.2785 µM)	0.503
CC1Cc2ccccc2N1NC(=O)c1ccc(Cl)c(S(N)(=O)=O)c1 (configuration not stated) [Indapamide] (54.6685 µM)	0.511
CNC1(C)C2CCC(C2)C1(C)C (configuration not stated) [Mecamylamine HCl] (119.548 µM)	0.486
CC(=O)O[C@]1(C(C)=O)CC[C@H]2[C@@H]3C=C(Cl)C4=CC(=O)CC[C@]4(C)[C@H]3CC[C@@]21C [Chlormadinone acetate] (44.5442 µM)	0.577
O=C(O)c1ccccc1Nc1cccc(C(F)(F)F)c1 [Flufenamic acid] (71.1145 µM)	0.582
C[C@@](Cc1ccc(O)c(O)c1)(NN)C(=O)O [Carbidopa] (88.404 µM)	0.482
CCC[C@@H]1C[C@@H](C(=O)N[C@@H]([C@H]2O[C@H](SC)[C@H](O)[C@@H](O)[C@H]2O)[C@H](C)Cl)N(C)C1 [Clindamycin HCl] (47.0598 µM)	0.505
O=C(NC(Cc1cc(=O)[nH]c2ccccc12)C(=O)O)c1ccc(Cl)cc1 (configuration not stated) [Rebamipide] (53.9381 µM)	0.473

SMILES	fraction of cells in G1 phase
COc1ccnc(C[S+]([O-])c2nc3cc(OC(F)F)ccc3[nH]2)c1OC (configuration not stated) [Pantoprazole] (52.168 µM)	0.484
CC1(C)S[C@@H]2[C@H](NC(=O)COc3ccccc3)C(=O)N2[C@H]1C(=O)O [Pencillin v potassium] (57.2429 µM)	0.461
COc1cc(C(=O)OCCCN2CCCN(CCCOC(=O)c3cc(OC)c(OC)c(OC)c3)CC2)cc(OC)c1OC [Dilazep] (33.074 µM)	0.47
COc1ncnc(NS(=O)(=O)c2ccc(N)cc2)c1OC [Sulfadoxine] (64.4467 µM)	0.474
Cc1ccc(-c2ncc(Cl)cc2-c2ccc(S(C)(=O)=O)cc2)cn1 [Etoricoxib] (55.7337 µM)	0.511
Nc1c(Br)cc(Br)cc1CN[C@H]1CC[C@H](O)CC1 [Ambroxol] (52.8948 µM)	0.529
CN/C(=N\CCSCc1nc[nH]c1C)NC#N [Cimetidine] (79.2571 µM)	0.5
NC12CC3CC(CC(C3)C1)C2 [Amantadine HCl] (106.553 µM)	0.505
C[N+]1(C)[C@@H]2CC(OC(=O)C(O)(c3cccs3)c3cccs3)C[C@H]1[C@@H]1O[C@@H]12 (some centres not stated) [Tiotropium Br] (42.3349 µM)	0.481
CC(=O)Nc1ccc(CC(=O)O)cc1 [Actarit] (103.52 µM)	0.521
CN(C)CCc1c[nH]c2ccc(C[C@H]3COC(=O)N3)cc12 [zolmitriptan] (65.9179 µM)	0.474
O=C(O)Cc1sc(-c2ccccc2)nc1-c1ccc(Cl)cc1 [Fentiazac] (60.6414 µM)	0.533
CCN(CC)CCCC(C)Nc1c2ccc(Cl)cc2nc2ccc(OC)cc12 (configuration not stated) [Quinacrine 2HCl dihydrate] (50.004 µM)	0.529
CC(c1cc2ccccc2s1)N(O)C(N)=O (configuration not stated) [Zileuton] (84.6401 µM)	0.53
C[N+](C)(C)[C@@H](Cc1c[nH]c(=S)[nH]1)C(=O)[O-] [Ergothioneine] (87.2209 µM)	0.464
CCOC(=O)c1cnc2c(cnn2CC)c1NN=C(C)C [Etazolate] (69.1229 µM)	0.5
